Assay results taken from paper PMC4336329 (PLoS ONE, 2015).
Among all 310,000 compounds or so, about 14,000 (4.5%) showed an effect of 50% or more. The effect is printed as a negative number. What follows is part of a selection rich in strong results, with near analogues and random picks from the rest.

The compounds below were run against human ether-à-go-go-related gene (hERG) potassium channel (human, UniProt Q12809) (assay: primary screen, population patch clamp on CHO cells stably expressing hERG; higher = less effect of the substance).
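Note: peak tail current of the secondary pulse compared with the same well before compound.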

human ether-à-go-go-related gene (hERG) potassium channel, sequence (Q12809 whole entry, looked up): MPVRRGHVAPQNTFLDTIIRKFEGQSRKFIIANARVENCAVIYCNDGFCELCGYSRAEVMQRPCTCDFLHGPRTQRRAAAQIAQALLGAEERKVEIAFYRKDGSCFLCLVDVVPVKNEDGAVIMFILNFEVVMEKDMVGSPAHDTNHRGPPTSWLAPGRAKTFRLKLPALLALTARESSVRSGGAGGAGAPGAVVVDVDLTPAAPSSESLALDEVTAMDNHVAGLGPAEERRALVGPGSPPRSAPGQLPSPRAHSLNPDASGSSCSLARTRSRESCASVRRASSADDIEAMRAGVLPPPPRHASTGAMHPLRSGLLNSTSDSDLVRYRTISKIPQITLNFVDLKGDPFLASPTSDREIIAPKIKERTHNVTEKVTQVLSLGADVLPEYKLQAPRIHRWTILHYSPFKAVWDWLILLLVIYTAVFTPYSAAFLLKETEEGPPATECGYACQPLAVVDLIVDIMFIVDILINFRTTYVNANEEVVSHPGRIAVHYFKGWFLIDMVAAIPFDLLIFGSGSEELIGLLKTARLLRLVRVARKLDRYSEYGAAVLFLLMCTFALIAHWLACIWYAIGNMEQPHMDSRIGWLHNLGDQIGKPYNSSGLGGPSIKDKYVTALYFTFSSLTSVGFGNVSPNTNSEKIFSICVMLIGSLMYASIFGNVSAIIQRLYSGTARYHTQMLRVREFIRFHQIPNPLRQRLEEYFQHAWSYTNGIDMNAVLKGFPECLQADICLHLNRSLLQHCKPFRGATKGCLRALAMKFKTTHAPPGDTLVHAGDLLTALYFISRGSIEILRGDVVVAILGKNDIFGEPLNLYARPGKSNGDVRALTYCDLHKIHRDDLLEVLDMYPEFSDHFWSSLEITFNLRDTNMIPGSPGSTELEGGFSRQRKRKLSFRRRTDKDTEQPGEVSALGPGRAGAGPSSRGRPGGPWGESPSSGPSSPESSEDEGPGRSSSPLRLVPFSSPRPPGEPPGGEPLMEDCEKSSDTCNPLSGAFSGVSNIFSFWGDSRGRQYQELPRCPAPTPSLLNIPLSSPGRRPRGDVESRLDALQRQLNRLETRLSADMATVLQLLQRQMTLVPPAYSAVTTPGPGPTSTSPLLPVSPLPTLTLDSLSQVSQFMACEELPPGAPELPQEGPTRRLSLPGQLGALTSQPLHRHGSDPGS

| Compound | hERG current change (%, negative = inhibition) at 10uM |
| --- | --- |
| Cc1cccc(OCC(=O)NCC(=O)n2nc(C)cc2C)c1 | 10.5% |
| CCC(c1nnnn1CCc1ccccc1)N1CCN(C(=O)c2ccco2)CC1.Cl (stereo not shown) | -28% |
| Cc1ccc(C)c(NC(=O)NCCN2CCCCC2)c1 | -15.1% |
| Nc1nc(CN2CCN(c3ccccn3)CC2)nc(Nc2ccc(Cl)cc2)n1 | -74.8% |
| CCOc1ccc(NC(=O)CN(C)C(=O)CCCc2c[nH]c3ccccc23)cc1OCC | -3.25% |
| Cc1cccn2c(=O)c3cc(C(N)=S)c(=N)n(CCCOC(C)C)c3nc12 | -78.2% |
| Cc1ccccc1C(=O)Nc1ccnn1C1CCN(Cc2cnn(C(C)C)c2)CC1 | -72.3% |
| CC(C)(C)NC(=O)C(c1ccncc1)N(CC1CCCO1)C(=O)Cn1nnc(-c2ccc(F)cc2)n1 (stereo not shown) | -3.33% |
| O=C(O)COCc1nc2ccccc2s1 | -7.92% |
| Cc1ccc(-c2c3c(=O)n(C)c(=O)n(C)c3cn2N2CCOCC2)cc1 | -40% |
| Cc1ccc(NC(=O)COC(=O)c2ccc(F)cc2Cl)c(Br)c1 | 14.1% |
| c1ccc(C2(CNc3ccccn3)CCCC2)cc1 | -70.3% |
| COCc1nnc(NC(=O)c2cc(C(=O)OC)cc([N+](=O)[O-])c2)s1 | -2.76% |
| COCCNc1nnc(SC(C)C(=O)Nc2c(C)n(C)n(-c3ccccc3)c2=O)s1 (stereo not shown) | 11.8% |
| Cc1cccc(C(=O)NCC(=O)N2CC=C(c3ccccc3)CC2)c1 | -40.9% |
| COc1cc(/C=N/N2CCN(c3ccccc3OC)CC2)ccc1OC(C)=O | 17.2% |
| O=c1c2ccccc2nc(SCc2nnc(-c3ccccc3Br)o2)n1-c1ccccc1 | -1.38% |
| CCOC(=O)C1=NN(c2ccccc2)C(c2ccccc2)CC1=O (stereo not shown) | 5.31% |
| Cc1ccc(C2Oc3ccccc3C3=C2C(c2cccs2)n2ncnc2N3)cc1 (stereo not shown) | -7.55% |
| O=C(CSc1nc2[nH]ncc2c(=O)[nH]1)Nc1ccc(Cl)c(Cl)c1 | 6.06% |
| COc1ccccc1CNC(=O)Cn1c(=O)oc2cc(Cl)ccc21 | 0.41% |
| CC1Cc2nc(SCC(=O)Nc3nc4ccccc4s3)n(C)c(=O)c2S1 (stereo not shown) | -20.1% |

| Compound | hERG current change (%, negative = inhibition) at 10uM |
| --- | --- |
| OCCC1CN(Cc2nc3ccccc3s2)CCN1C1CCCC1 (stereo not shown) | -48.9% |
| CCCOc1ccc(N2C(=O)CC(N(CCc3ccc(OC)cc3)C(=O)c3cccc(F)c3)C2=O)cc1 (stereo not shown) | -8.44% |
| COc1cc(-c2noc(C)c2C#CCO)cc(OC)c1OC | 6.47% |
| CCN1CCc2c(sc(NC(=O)c3ccc(S(=O)(=O)N4CC(C)OC(C)C4)cc3)c2C(N)=O)C1 (stereo not shown) | -54.5% |
| CC(=O)Nc1ccc(SCCC2CCCCN2C)cc1 (stereo not shown) | 7.77% |
| CCOc1ccc(C(=O)Nc2ccc(C(F)(F)F)n(C)c2=O)cc1 | 14.5% |
| CCOC(=O)C1CCN(C(=O)c2cc(S(=O)(=O)N3CCCCCC3)ccc2OC)CC1 | -50.8% |
| CCN1CCN(S(=O)(=O)c2ccc(C(=O)Nc3sc4c(c3C(N)=O)CCN(CC)C4)cc2)CC1 | 12.4% |
| COc1ccc(C(CNC(=O)c2ccc(Cl)c(S(=O)(=O)N3CCCC3)c2)N2CCCC2)cc1 (stereo not shown) | -57.6% |
| Cc1nn(-c2ccccc2)c(C)c1-c1cc(C(=O)N/N=C/c2cccnc2)[nH]n1 | -18.7% |
| CCCNC(=S)Nc1ccc(Oc2ccccc2)cc1 | -10.8% |
| CCOC(=O)C1CCCCC12C(C#N)=C(N)Oc1n[nH]c(C)c12 (stereo not shown) | 10.1% |
| CCOc1ccc(CN2CCN(C(=O)c3cccc(F)c3)CC2)cc1.O=C(O)C(=O)O | -62% |
| Cc1cccc(CCNS(=O)(=O)c2cc3c(cc2C)NC(=O)CO3)c1 | -34.4% |
| CCOc1ccc2nc(N3CCC(C(=O)N4CCN(C5CCCCC5)CC4)CC3)sc2c1 | -46.1% |
| COc1cccc(N2CCN(CC(=O)Nc3ccc(-n4cnnn4)cc3)CC2)c1 | 7.28% |
| C=CCNC(=S)N1CCN(CCN=CC2=C(O)CC(c3cccs3)CC2=O)CC1 (stereo not shown) | -49.1% |
| O=S(=O)(Nc1ccccc1F)c1ccc(Cl)nc1 | 5.63% |
| CCN1/C(=C2\C(=O)N(c3ccccc3)N=C2C)C=Cc2cc(C)ccc21 | -40% |
| COc1ccc(S(=O)(=O)N2CCN(C)CC2)cc1C(=O)Nc1ccccc1 | 1.79% |
| Cc1ccc2c(CC(=O)N3CCOCC3)coc2c1 | 8.58% |
| O=C(CCNS(=O)(=O)c1ccccc1C(F)(F)F)N1CCN(c2ccccc2O)CC1 | -26.9% |

| Compound | hERG current change (%, negative = inhibition) at 10uM |
| --- | --- |
| Cc1c(Cl)cccc1NC(=O)CN1CCC(NC(=O)C2CCCCC2)CC1 | -0.0286% |
| Cc1cccc(Cn2c(=O)c3c(nc4n3CCN4Cc3ccco3)n(C)c2=O)c1 | -52.2% |
| Cc1ccccc1C(=O)NC(=S)N(C)C1CCCCC1 | 21.2% |
| O=C(c1ccc(Cl)cc1)C(CN1CCCC1)c1ccccc1 (stereo not shown) | -10.3% |
| Cn1c(=O)c(C(=O)CN2CCN(Cc3ccc4c(c3)OCO4)CC2)c(N)n(Cc2ccccc2)c1=O | -66.8% |
| COc1cc(Cl)c(C)cc1NC(=O)CSc1nnc(-c2ccccn2)n1Cc1ccco1 | -29.5% |
| Cc1ccc(/C=C/C(=O)N2CCCC(C)C2)cc1 (stereo not shown) | -8.25% |
| CCCCCn1c(=N)n(CC(O)COc2ccccc2OC)c2ccccc21 (stereo not shown) | -75.9% |
| COc1ccc(CCC(C)N2CCOCC2)cc1 (stereo not shown) | 2.71% |
| CCNC(=S)N1CCN(CCN2C(=O)c3cccc4cccc(c34)C2=O)CC1 | 0.247% |
| COC(=O)Cn1c(=O)cnc2ccccc21 | -2.96% |
| CCN(CC(=O)Nc1ccc(Br)c(C)c1)CC(=O)NC(C)C | -4.86% |
| CC(C)[NH+]1CCC2(CC1)C(C#N)=C(N)NC([S-])=C2C#N | -4.59% |
| Fc1c(F)c(C(F)(F)F)c(F)c(F)c1N/N=C\c1cccs1 | 15.5% |
| N#CCC(=O)N/N=C\c1ccc(OC/C=C/c2ccccc2)cc1 | 14.4% |
| CC(Sc1ncnc2ccccc12)C(=O)Nc1ccc2c(c1)OCCO2 (stereo not shown) | 5.25% |
| CCOC(=O)c1c(C)[nH]c(C)c1C(=O)CSc1ncccn1 | -2.23% |
| CCCn1ccnc1SC(C)C(=O)Nc1c(C)n(C)n(-c2ccccc2)c1=O (stereo not shown) | 16.9% |
| CC1=NN(c2ccccc2)C(=O)/C1=C/c1c(O)n(-c2ccc(F)cc2)[nH]c1=O | 46% |
| O=C1NC(Nc2nc3ccccc3s2)(C(F)(F)F)C(=O)N1C1CCCCC1 (stereo not shown) | -6.17% |
| Cc1cccc(NC(=O)COc2coc(CN3CCN(c4ccccc4)CC3)cc2=O)c1C | -28.6% |
| O=c1c2ccccc2nc2n1C(CSCc1ccccc1)CS2 (stereo not shown) | -37.1% |

| Compound | hERG current change (%, negative = inhibition) at 10uM |
| --- | --- |
| CCCn1c(N2CCN(C(=O)Nc3ccc(Cl)cc3)CC2)nc2ccccc21 | -16.8% |
| COc1ccc(NC(=O)c2ccc(OC)cc2)cc1 | -30% |
| CCCCn1c(=NC(=O)c2ccco2)c(C(=O)OCC)cc2c(=O)n3cccc(C)c3nc21 | -81.6% |
| COc1ccc(N2CCN(CCC3Oc4cc([N+](=O)[O-])ccc4NC3=O)CC2)cc1 (stereo not shown) | -19.1% |
| O=C(CNC(=O)c1ccc(S(=O)(=O)N2CCCC2)cc1)N/N=C/c1c(Cl)cccc1Cl | 6.64% |
| O=C(c1ccc(Cl)cc1)N1CCN(c2ncccn2)CC1 | 6.85% |
| O=c1[nH]c(O)c(N=Nc2cccc(S(=O)(=O)N3CCOCC3)c2)c(=O)[nH]1 | -73.7% |
| CCOc1ccccc1CN1CCC(N2CCC(C(=O)NC3CC3)CC2)CC1 | 1.53% |
| Cl.OC(COCc1ccc2c(c1)OCO2)CN1CCCCC1 (stereo not shown) | -2.96% |
| COc1ccc(-c2[nH]ncc2CN2CCN(c3ccccn3)CC2)c(OC)c1 | -31.5% |
| CSCCC(NC(=O)c1ccc([N+](=O)[O-])cc1Cl)C(=O)OC(C)C(=O)NCc1ccco1 (stereo not shown) | -61.7% |
| O=C(C1CCCN(Cc2ccc(Cl)cc2)C1)N1CCCCC1.O=C(O)C(=O)O (stereo not shown) | -14.9% |
| CS(=O)(=O)c1ccc2nc(NC(=O)c3ccc(Cn4cc(Br)cn4)o3)sc2c1 | -27.1% |
| Cc1ccc(CNC(=O)C2CCN(S(=O)(=O)N3CCCC3)CC2)cc1 | 0.472% |
| Cc1ccc(/C=C/C(=O)OCC(=O)Nc2ccc3[nH]c(=O)[nH]c3c2)o1 | 2.52% |
| COc1ccc(CNC2CCN(Cc3ccccc3)CC2)cc1 | -54.2% |
| COc1ccc(C(=O)N/C(=C\c2cn(S(=O)(=O)N(C)C)c3ccccc23)C(=O)NCCCn2ccnc2)cc1 | 1.07% |
| CCCCNCc1nc2ccccc2c(=O)[nH]1.Cl | 5.81% |
| COc1ccc2c(c1OC)C(=O)OC2C1c2c(cc3c(c2OC)OCO3)CCN1C.Cl (stereo not shown) | -1.88% |
